TIM10 inh: inhibits growth of TIM10 yeast strain; S. cerevisiae TIM10 strain growth, BacTiter-Glo luminescence, 24 h; inhibition, % at 10 µM; actives 1.4% (n = 330,000); AID 463195;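 active means inhibition of 40% or more at the single tested concentration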;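 further: wild-type TIM10 isogenic control strain grown at permissive 25 °C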
tim23-1 inh: tim23-1 yeast growth inhibition; S. cerevisiae tim23-1 growth, BacTiter-Glo luminescence, 24 h; inhibition, % at 20 µM; actives 1.3% (n = 330,000);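 active means growth inhibition of the mutant yeast at or above 50%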;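 further: temperature-sensitive mutant grown at 25 °C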
Rce1 inh: blocks yeast Ras-converting enzyme; Q03530; yeast membranes, quenched prenylated peptide cleavage fluorescence; calls only; actives 0.27% (n = 290,000);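 active means fall in fluorescence gain of 50% or more versus controls, with final raw signal at or below 3038400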
Target sequence (Q03530 whole entry, looked up): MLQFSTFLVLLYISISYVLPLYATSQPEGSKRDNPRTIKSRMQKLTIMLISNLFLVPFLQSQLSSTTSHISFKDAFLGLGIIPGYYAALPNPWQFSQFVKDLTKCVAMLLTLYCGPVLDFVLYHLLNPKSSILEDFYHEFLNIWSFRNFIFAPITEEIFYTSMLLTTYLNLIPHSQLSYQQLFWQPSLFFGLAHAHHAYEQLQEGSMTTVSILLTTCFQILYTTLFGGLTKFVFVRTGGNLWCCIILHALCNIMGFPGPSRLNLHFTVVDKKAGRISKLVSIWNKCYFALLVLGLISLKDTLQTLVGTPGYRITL
PfHsp90 set2: inhibits growth of yeast expressing Plasmodium falciparum Hsp90. AID 504621. inhibition, % at 9.4 µM. actives 0.32% (n = 310,000). S. cerevisiae expressing PfHsp90, BacTiter-Glo ATP, 48 h; yeast lacking PDR1 and PDR3 efflux regulators;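 active means every replicate shows inhibition above about 80%, whatever the replicate mean, limit read from the data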
tim10-1 inh: inhibits growth of tim10-1 mutant yeast; inhibition, % at 20 µM; AID 463190; S. cerevisiae tim10-1 ts strain growth, BacTiter-Glo, 24 h; actives 2.2% (n = 330,000);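 active means inhibition of at least 40%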;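 further: mutant grown at 25 °C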
tim10-1 confirm: confirmation of tim10-1 mutant yeast growth inhibitors | inhibition, % at 20 µM | actives 56% (n = 7,400) | S. cerevisiae tim10-1 ts strain growth, BacTiter-Glo, 24 h | shares compounds with tim10-1 inh;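 active means inhibition of yeast growth at or above a set limit in either of two repeat tests at 20 µM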;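 further: tim10-1 mutant grown at permissive 25 °C to find synthetic lethal compounds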
Of the large screens only hits and unclear results are named; the others gave an inactive call (follow-up assays come after a bar, where shown). Compounds with a hit are over-represented: about 3.7% of the library has one in this group of screens.

O=C(CC(CC(=O)c1ccccc1)c1ccccc1)c1ccccc1	none
Cc1nc(-c2cccc(NS(=O)(=O)c3ccccc3)c2)cs1	none
CC(=O)c1ccc(N2CCN(C(=O)CNS(=O)(=O)c3ccc4c(c3)OCCCO4)CC2)c(F)c1	none (no result: Rce1 inh)
COc1ccc(NC(=O)C2CCCN2C(=O)Oc2ccccc2)cc1 (configuration not stated)	none
COc1cc2oc(=O)ccc2cc1-c1c(OC)ccc2ccc(=O)oc12	none (no result: Rce1 inh)
COc1ccc(/C=C/c2ccc(=O)n(Cc3ccccc3)n2)cc1	tim10-1 inh 40.1 | tim10-1 confirm inactive
Cc1c(F)cccc1NS(=O)(=O)c1ccc(OCCNS(C)(=O)=O)cc1	none
COc1ccccc1N1CCN(S(=O)(=O)c2ccc3nc(-c4ccccc4)[nH]c3c2)CC1	tim10-1 inh 42 | tim10-1 confirm inactive
CC1/C(=N/O)C(CN(C)C)C2CC1C2(C)C (configuration not stated)	none (no result: PfHsp90 set2)
Cc1ccc2c(C)nc(N/C(N)=N/S(=O)(=O)c3ccc([N+](=O)[O-])cc3)nc2c1	tim10-1 inh 42 (no result: PfHsp90 set2) | tim10-1 confirm inactive
O=[N+]([O-])c1ccc(S(=O)(=O)Nc2nc3ccccc3nc2Nc2ccccc2)cc1	none (no result: Rce1 inh)
Cc1ccc(S(=O)(=O)N2CCN(C(=O)CN3C(=O)CNC3=O)CC2)cc1	none (no result: Rce1 inh)
Cc1cc(C)nc(N/N=C/c2ccccc2OCc2ccc(Br)cc2)n1	none
CCOC(=O)c1ccc(N2C(=O)C3C(C2=O)C(C(=O)c2ccc(Cl)cc2)N2CCCC32)cc1 (configuration not stated)	tim10-1 inh 42 | tim10-1 confirm 29
CCOc1c(C=C(C#N)C#N)c2ccccc2n1CC	tim10-1 inh 42 | tim10-1 confirm inactive
Cc1onc(-c2ccccc2)c1C(=O)Nc1sc2c(c1C(N)=O)CCC2	tim10-1 inh 46.5 (no result: PfHsp90 set2) | tim10-1 confirm inactive
COc1ccc(/C=C2/N=C(c3cccs3)OC2=O)cc1OC(C)C	tim10-1 inh 42 | tim10-1 confirm 30
O=C(O)c1ccc(CSc2nc3ccccc3c(=O)n2-c2ccccc2)cc1	none
O=c1[nH]c(N/N=C\c2ccc3c(c2)OCO3)nc2ccccc12	tim10-1 inh 40 | tim10-1 confirm inactive
N/C(=N\OC(=O)c1cc(Cl)ccc1Cl)c1cccnc1	tim10-1 inh 40.7 | tim10-1 confirm inactive
N#Cc1cc(Oc2cccc3cccnc23)c(-n2nnc3ccccc32)cc1C#N	tim10-1 inh 48 | tim10-1 confirm 33
CCCCn1nnnc1SCC(=O)c1cc(Cl)ccc1OC	tim10-1 inh 52 | tim10-1 confirm 33
O=C(Oc1coc(CSc2ncccn2)cc1=O)c1ccco1	none
O=C(NC1CCCC1)c1sc(=S)n2c1[nH]c(=O)c1ccccc12	tim10-1 inh 47 (no result: PfHsp90 set2) | tim10-1 confirm inactive
Cc1cc(C(=O)Nc2sc3c(c2C#N)CCC3)no1	none
COc1ccc(C(=O)NC2CCCc3c2cnn3-c2cc(F)cc(F)c2)c(OC)c1OC (configuration not stated)	tim10-1 inh 41.5 | tim10-1 confirm 28.0
CCN1C(=O)C(CC(=O)Nc2ccc(OC)cc2)N(CCc2ccc(OC)cc2)C1=S (configuration not stated)	tim10-1 inh 47 | tim10-1 confirm 32
COc1ccc(NC(=O)CCCN2C(=O)C3CC=CCC3C2=O)cc1 (configuration not stated)	none
Clc1ccccc1CN(Cc1ccccc1)c1ncnc2nc[nH]c12	tim10-1 inh 41 | tim10-1 confirm inactive
Cc1cc(N(CCO)CCO)ccc1N=Nc1cc(F)ccc1F	tim10-1 inh 41 (no result: PfHsp90 set2) | tim10-1 confirm 38
COc1ccc(N=Cc2cc3c(cc2O)OC(N)=C(C#N)C3c2ccccc2)cc1 (configuration not stated)	none
Cc1c(C(=O)Nc2ccc(C(=O)Nc3ccccc3)cc2)cccc1[N+](=O)[O-]	none
CC(=O)N(C(C)=O)c1c(C#N)c(C)n(-c2ccccc2)c1C(=O)c1ccccc1	tim10-1 inh 41 | tim10-1 confirm inactive
COc1ccc(-c2cn3cccnc3n2)cc1NC(=O)C(C)Oc1ccccc1 (configuration not stated)	tim10-1 inh 45.9 | tim10-1 confirm inactive
COc1ccc(-c2nnc(SCC(=O)c3cc(C)n(Cc4cccs4)c3C)o2)cc1	none
Cc1noc(C)c1C(=O)N1CCC(C(=O)c2ccccc2)CC1	none
S=C(Nc1ccc2nsnc2c1)N1CCCC1	tim10-1 inh 41 (no result: Rce1 inh) | tim10-1 confirm inactive
O=C(Cc1ccccc1)NNC(=S)Nc1ccccc1	none
Fc1ccccc1NC(=S)NCCc1ccccc1	none
Cc1nc(N/C(N)=N/S(=O)(=O)c2ccc([N+](=O)[O-])cc2)nc2ccccc12	none
CC(=O)C1=C(C)OC(N)=C(C#N)C1c1cc2cccc(C)c2nc1Cl (configuration not stated)	tim10-1 inh 46 | tim10-1 confirm inactive
CCOC(=O)c1sc2nc(CC(=O)OC)nc(NCc3ccco3)c2c1C	none (no result: TIM10 inh, tim23-1 inh, tim10-1 inh)
COC(=O)C1=C(C)N=c2s/c(=C3\C(=O)Nc4ccccc43)c(=O)n2C1c1ccccc1 (configuration not stated)	tim10-1 inh 40 (no result: PfHsp90 set2) | tim10-1 confirm inactive
Cc1sc2ncnc(N3CCCCC3C)c2c1C (configuration not stated)	tim10-1 inh 42 | tim10-1 confirm inactive
COC(CNC(=O)c1cccc2c1C(=O)N(Cc1cccnc1)C2)OC	none (no result: PfHsp90 set2)
COc1cc(OC)c(C#N)c(S(=O)Cc2ccccc2)c1 (configuration not stated)	none
CC(C)N(Cc1nc(-c2ccccc2)no1)C(=O)c1ccc2c(c1)OCO2	tim10-1 inh 81 (no result: PfHsp90 set2) | tim10-1 confirm inactive
COc1ccc(C(=O)/C=C/C(=O)N(Cc2ccccc2)C(C(=O)NC2CCCCC2)c2ccncc2)c(O)c1 (configuration not stated)	none
Nc1ccc(Cc2ccc(N)c(O)c2)cc1O	none (no result: TIM10 inh, tim23-1 inh, Rce1 inh, tim10-1 inh)
Cc1cc(N2CCC(C(=O)NC3CCCCC3)CC2)nc(-c2ccccc2)n1	tim10-1 inh 45 | tim10-1 confirm inactive
COc1cc(/C=N/NC(=O)NC23CC4CC(CC(C4)C2)C3)ccc1O	tim10-1 inh 51 | tim10-1 confirm inactive
N#Cc1nc(-c2ccccc2)oc1NCc1ccco1	none
Cc1ccc(-c2nc3s/c(=C\c4ccco4)c(=O)n3n2)cc1	none
N/C(=N\OC(=O)c1ccccc1Cl)c1cccnc1	none
c1ccc(Sc2nc(N3CCCCC3)nc(N3CCCCC3)n2)nc1	tim10-1 inh 41 (no result: PfHsp90 set2) | tim10-1 confirm inactive
CCCN1CCN(S(=O)(=O)c2ccc3c(c2)NC(=O)C(C)S3)CC1 (configuration not stated)	none
CCOC(=O)c1sc2ncnc(NCc3ccco3)c2c1C	tim10-1 inh 47 | tim10-1 confirm 35
O=C1CN(C(=O)c2c(F)cccc2F)C(c2ccc(F)cc2)c2cc(Br)ccc2N1 (configuration not stated)	tim10-1 inh 41.2 | tim10-1 confirm 29.5
CCOc1cc(/C=N/NC(=O)CN2CCOCC2)ccc1OCc1ccc(Cl)cc1	tim10-1 inh 42 | tim10-1 confirm inactive
